For orientation: inhibition means the relative decrease from the control value, in per cent. Usually viability stands for a read-out of living cells in per cent, often relative to untreated cells.

Molecules are shown by their SMILES. “And” between values parts separate entries of the source, which are not always exact repeats. Identical values can stand only once. A structure can be active in one record and inactive in another. The source made the active and inactive calls. Unless noted, the rule behind the calls is not given here.

The nature of test [1]: signal quenchers or enhancers, Cy5 substrate/SSB – biochemical, NIH Clinical Collection, E. coli SSB, artefact control for HCV NS3 helicase inhibitor project (AID 743268). The settings on record: Cy5-oligo bound E. coli SSB, fluorescence interference.
Test [2] deals with Hepatitis C virus NS3 helicase. As to the kind of experiment: blockers of NS3h binding to DNA – biochemical, fluorescence polarization, NIH Clinical Collection, primary screen (AID 743270). Particulars: NS3 helicase binding to Cy5-dT15 DNA, stronger effect = higher value, concentration not given here. A general note: In fluorescence polarisation assays a small probe gives low polarisation when free and higher when bound to something large.

In test [3] the target is Single-stranded DNA-binding protein (Escherichia coli (strain K12)) (UniProt P0AGE0). As to the kind of experiment: SSB-ssDNA binding inhibitors – biochemical, fluorescence polarization, NIH Clinical Collection, counter-screen for HCV NS3 helicase inhibitor project (AID 743271; in the data active = inhibition above about 28%). Particulars: E. coli SSB-DNA binding, stronger effect = higher value, concentration not given here.
A short description of test [4]: compounds distorting NS3 helicase fluorescence signal – biochemical, NIH Clinical Collection, artefact control for HCV NS3 helicase inhibitor project (AID 743272).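 Note: HCV NS3 helicase with a Cy5 labelled single stranded DNA probe.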 The settings on record: fluorescence interference counterscreen, HCV NS3 helicase assay; stronger effect = lower value.
A short description of test [5]: Wnt pathway potentiators raising nuclear beta-catenin – imaging, WNT3A-conditioned medium, mouse C2C12, NPC library, primary screen (AID 1117326; in the data active = nuclear beta-catenin stimulation mostly above about 4.2%, no sharp cut-off; inactive = mostly below about 10%). Particulars: stronger effect = higher value.
A short description of test [6]: stimulators of insulin release from INS-1E, primary screen, cell-based, 5 mM glucose, NPC library (AID 1117329;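 active = compound raises insulin release from rat beta cells at 5 mM glucose, no numeric limit stated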). The settings on record: rat INS-1E insulin secretion, at 10 µM, stronger effect = higher value.
Test [7] is described as follows: growth inhibition of GSK3B-pretreated HCT116 cells – cell-based, CellTiter-Glo, 0.2 to 20 µM (AID 1117336;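 active = compounds lowering colon cancer cell viability after pretreatment blocking the GSK3B kinase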). The settings on record: HCT116 viability after GSK3B inhibitor, at 20 µM, stronger effect = higher value. On the technique in general: In ATP-based viability assays light output follows the ATP content of the culture.
Test [8] can be described thus: inhibition of endothelial tube formation, primary screen, imaging, VEGF stimulated, CD31 staining, tube area, NPC library (AID 1117340;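 active = compound that reduces growth-factor-driven endothelial tube area in a mixed cell culture, no cutoff stated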). The settings on record: VEGF-stimulated ADSC/ECFC co-culture, at 10 µM, stronger effect = higher value.
Test [9] in a line: GLP1 release stimulators, primary, NCI-H716, NPC library (AID 1117341;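 active = compound raises GLP1 secretion from the human gut endocrine cells, with no numeric limit stated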). The settings on record: NCI-H716 cells, at 10 µM, stronger effect = higher value.
Test [10] can be described thus: HCT116 colon cancer cell growth inhibition, primary screen, CellTiter-Glo luminescence, NPC library (AID 1117342;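 active = compounds that lower survival of HCT116 colon cancer cells in the luminescence readout, no numeric limit stated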). Particulars: at 20 µM (top of the series).
The nature of test [11]: reduced SW480 viability measured with CellTiter-Glo, NPC library, primary (AID 1117343;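 active = compounds that lower viability of the colon cancer cells in the luminescence readout, with no numeric limit stated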). The settings on record: CellTiter-Glo luminescence; at 20 µM (top of the series).
Test [12] is described as follows: NPC library primary testing for decreased DLD-1 cell viability via CellTiter-Glo (AID 1117346;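 active = compounds that lower survival of DLD-1 colon cancer cells in the luminescence readout, no cutoff given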). Particulars: DLD-1 viability, CellTiter-Glo luminescence; at 20 µM (top of the series).
Test [13] deals with 6-phosphogluconate dehydrogenase, decarboxylating (Homo sapiens) (UniProt P52209). As to the kind of experiment: inhibition of human phosphogluconate dehydrogenase – biochemical, recombinant enzyme, NADPH absorbance, primary screen (AID 1159550;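 active = at least 20% inhibition of 6-phosphogluconate dehydrogenase activity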). Particulars: recombinant 6PGD, NADPH absorbance 341 nm; at 10 µM; stronger effect = higher value.
Test [14] is described as follows: EMT-state selective cytotoxicity in co-culture – imaging, PC-3E GFP, TEM4-18 mCherry, primary screen (AID 1345086;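 active = compounds killing one labelled cell type while sparing the other, by normalised counts and ratio limits, not self-fluorescent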;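 for all read-outs here: cells exposed to compound for 72 h before imaging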;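 for red/green cell ratio (normalised): normalised mesenchymal count divided by normalised epithelial count so high means epithelial killing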). The settings on record: PC-3E GFP / TEM4-18 mCherry co-culture, imaging cell counts, at 1 µM; for red/green cell ratio (normalised): actives lie on both sides, counts scaled to control wells, 1 = unselective.
Test [15] is described as follows: MELAS cybrid and Rieske KO viability enhancers – cell-based, MELAS cybrids, Rieske KO mouse fibroblasts, CellTiter-Glo, primary screen (AID 1508586;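 active = mean z-score across replicates of 1.96 or higher in either the MELAS or the Rieske mutant cell line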;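 note: z relative to plate mean and SD of compound and empty wells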). Particulars: low glucose.
The target in test [16] is NAD(+) hydrolase SARM1 (Homo sapiens) (UniProt Q6SZW1). As to the kind of experiment: blocking NAD cleavage by SARM1 SAM-TIR – cell lysate, NAD-Glo luminescence (AID 1508614;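 active = compound whose remaining NAD level is above about 45 nM, limit read from the data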;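 note: higher remaining NAD means stronger inhibition of SARM1 NADase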). The settings on record: SAM-TIR HEK293T lysate NADase, at 1 µM, stronger effect = higher value.
In test [17] the target is Mitogen-activated protein kinase 7 (Homo sapiens) (UniProt Q13164). In words: Gal4-ERK5 driven luciferase induction – cell-based, HTS, primary screen (AID 1508626;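 active = luciferase signal above three times the same-plate solvent-only control wells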;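 note: luciferase driven by Gal4-ERK5 fusion binding five Gal4 sites before minimal TATA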). Particulars: HeLa Gal4-ERK5 transactivation, 18 h, at 5 µM, stronger effect = higher value.
The test system of test [18] is F380Y. In words: BK channel mutant inhibitors and activators – cell-based, U2OS BacMam, thallium flux, beta subunits, selectivity assay, profiling panel (AID 1259406;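 active = thallium flux through the channel raised or lowered by more than 3 SD from vehicle-only wells, actives on both sides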;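 note: initial slope of Thallos dye fluorescence rise after thallium is added; log ratio against the mean of 0.3% DMSO vehicle wells on the same plate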). Particulars: U2OS BacMam BK variants, at 30 µM.
Test [19] in a line: P. berghei load reduction in hepatocytes – cell-based, HepG2, luciferase luminescence, HepG2 viability, primary screen (AID 624349; in the data active = parasite load remaining mostly below about 12%, no sharp cut-off; inactive = mostly above about 10%;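 note: 100% = mean of DMSO negative control wells on the same plate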). The settings on record: P. berghei liver stage in HepG2, luciferase luminescence, concentration not given here; parasite load remaining: stronger effect = lower value; viability: measured here: HepG2 viability without parasites.
Test [20] in a line: viability loss with induced miR-34 in A549 – imaging, A549 dox-inducible miR-34, nuclei and caspase counts, primary screen (AID 1347080;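 active = compounds whose cell count with miR-34 switched on is under 0.7 times the count with it off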). Particulars: A549 miR-34 inducible, Hoechst nuclei count, 48 h.
Setting [21] is: measured here: epithelial PC-3E GFP cell survival.
The mark [22] stands for this setting: measured here: mesenchymal TEM4-18 mCherry cell survival.
[23] abbreviates: MELAS cybrid survival, CellTiter-Glo 48 h, stronger effect = higher value.
Where [24] appears, read: Rieske KO mouse fibroblast survival, CellTiter-Glo 72 h.
Where [25] appears, read: stronger effect = lower value, cell number ratio, induced over uninduced.
[26] abbreviates: measured here: relative caspase fold change +Dox/-Dox.
Setting [27] is: measured here: total cells with miR-34 induction, stronger effect = lower value.
Where [28] appears, read: measured here: total cells without miR-34 induction.

Sequence of Mitogen-activated protein kinase 7 (Homo sapiens) (Q13164 whole entry, looked up, the tested form may be a part): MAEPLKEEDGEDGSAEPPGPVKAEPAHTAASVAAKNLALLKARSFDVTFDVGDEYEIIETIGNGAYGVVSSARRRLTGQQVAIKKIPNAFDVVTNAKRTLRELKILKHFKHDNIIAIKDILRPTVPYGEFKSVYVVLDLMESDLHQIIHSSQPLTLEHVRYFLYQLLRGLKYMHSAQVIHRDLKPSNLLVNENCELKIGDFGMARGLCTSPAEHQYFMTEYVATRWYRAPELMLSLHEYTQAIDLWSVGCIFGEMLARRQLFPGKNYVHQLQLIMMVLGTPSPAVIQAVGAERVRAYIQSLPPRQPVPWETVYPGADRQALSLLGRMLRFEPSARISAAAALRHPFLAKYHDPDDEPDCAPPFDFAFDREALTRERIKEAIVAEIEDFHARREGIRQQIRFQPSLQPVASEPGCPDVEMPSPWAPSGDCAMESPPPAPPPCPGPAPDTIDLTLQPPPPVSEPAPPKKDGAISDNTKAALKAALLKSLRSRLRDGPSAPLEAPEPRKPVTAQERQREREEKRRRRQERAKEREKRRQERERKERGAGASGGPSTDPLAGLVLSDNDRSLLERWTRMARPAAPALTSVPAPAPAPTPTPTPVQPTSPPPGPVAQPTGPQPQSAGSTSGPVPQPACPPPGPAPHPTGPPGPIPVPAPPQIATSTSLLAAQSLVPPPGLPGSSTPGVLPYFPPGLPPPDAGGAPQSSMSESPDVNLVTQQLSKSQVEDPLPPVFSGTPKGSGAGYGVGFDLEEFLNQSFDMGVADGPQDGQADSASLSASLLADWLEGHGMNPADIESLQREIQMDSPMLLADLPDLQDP
Sequence of 6-phosphogluconate dehydrogenase, decarboxylating (Homo sapiens) (P52209 whole entry, looked up): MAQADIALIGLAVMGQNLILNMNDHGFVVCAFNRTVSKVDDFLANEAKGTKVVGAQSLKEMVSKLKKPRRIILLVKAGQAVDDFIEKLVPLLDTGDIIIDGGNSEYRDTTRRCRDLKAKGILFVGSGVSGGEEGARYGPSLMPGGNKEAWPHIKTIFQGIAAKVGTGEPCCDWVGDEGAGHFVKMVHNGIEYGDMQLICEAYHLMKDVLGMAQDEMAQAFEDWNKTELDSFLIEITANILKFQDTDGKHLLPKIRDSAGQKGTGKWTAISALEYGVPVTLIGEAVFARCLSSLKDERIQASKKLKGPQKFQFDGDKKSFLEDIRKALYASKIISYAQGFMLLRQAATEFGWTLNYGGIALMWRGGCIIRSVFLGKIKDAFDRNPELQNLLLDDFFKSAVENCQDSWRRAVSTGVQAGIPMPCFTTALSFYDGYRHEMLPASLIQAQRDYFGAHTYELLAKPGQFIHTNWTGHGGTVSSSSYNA
Sequence of NAD(+) hydrolase SARM1 (Homo sapiens) (Q6SZW1 whole entry, looked up, the tested form may be a part): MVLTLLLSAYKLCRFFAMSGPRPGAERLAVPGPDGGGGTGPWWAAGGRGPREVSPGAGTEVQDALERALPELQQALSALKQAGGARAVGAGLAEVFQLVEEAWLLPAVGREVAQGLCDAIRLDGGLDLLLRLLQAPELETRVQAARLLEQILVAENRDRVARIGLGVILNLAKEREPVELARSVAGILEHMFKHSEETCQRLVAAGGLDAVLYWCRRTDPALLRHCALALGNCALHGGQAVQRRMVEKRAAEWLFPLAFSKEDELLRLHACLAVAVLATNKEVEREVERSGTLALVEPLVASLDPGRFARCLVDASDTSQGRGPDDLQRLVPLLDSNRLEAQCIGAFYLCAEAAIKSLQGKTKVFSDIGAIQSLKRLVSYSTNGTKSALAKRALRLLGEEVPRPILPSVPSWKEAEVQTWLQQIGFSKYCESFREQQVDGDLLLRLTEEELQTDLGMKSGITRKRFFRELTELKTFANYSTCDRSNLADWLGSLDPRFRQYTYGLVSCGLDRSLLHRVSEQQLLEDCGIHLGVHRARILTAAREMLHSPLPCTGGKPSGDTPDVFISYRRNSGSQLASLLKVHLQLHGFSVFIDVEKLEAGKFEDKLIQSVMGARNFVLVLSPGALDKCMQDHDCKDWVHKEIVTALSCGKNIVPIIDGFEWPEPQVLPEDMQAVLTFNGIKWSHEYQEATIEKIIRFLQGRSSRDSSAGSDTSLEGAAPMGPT

`Cc1c(OCC(F)(F)F)ccnc1CS(=O)c1nc2ccccc2[nH]1` (stereo unspecified): the fluorescence ratio in test [1] was 0.95 (inactive); in test [4], 0.94 (inactive). The results for the inhibition in test [2], in [3] and in test [13] were 1.53% (inactive), 1.18% (inactive) and -1.09% (inactive), respectively. The nuclear beta-catenin stimulation in test [5] (at 10 µM) was 5.4% (inactive); in test [5] (stimulation, at 2 µM) it was 2.1%. The insulin secretion stimulation in test [6] was 0.9% (inactive). For the same compound, the viability decrease in test [7] was 27.8% (inactive). Also, in test [8], the tube area decrease is 32.8% (inactive). The GLP1 secretion stimulation in [9] is -1.8% (inactive). In addition, in test [10], the inhibition of viability is 54.6% (active). Besides, the viability decrease (inhibition) was 13.2% (inactive) in test [11] and -8.8% (inactive) in test [12]. Further, the red/green cell ratio (normalised) in test [14] is 1.36 (inactive) and 1.09 (inactive). For the same compound, the normalised cell number in test [14] (setting [21]) is 0.7 and 1.26; in [14] (setting [22]) it was 0.95 and 1.36. For the same compound, the z-score in [15] (setting [23]) is -0.355 (inactive) and 2.16 (active); in test [15] (setting [24]), 0.886 and 0.276. In addition, the remaining NAD in [16] is 10 nM (inactive). The luciferase signal in [17] is 60 AU (inactive).

Turning to `CCN(CC)C(=S)SSC(=S)N(CC)CC`, the results for the fluorescence ratio in test [1] and in [4] were 0.98 (inactive) and 0.99 (inactive), respectively. Also, the inhibition is -1.19% (inactive) in test [2], -1.64% (inactive) in test [3] and 1.47% (inactive) in test [13]. For the same compound, the nuclear beta-catenin stimulation in test [5] (at 10 µM) was 5.4% (inactive); in test [5] (stimulation, at 2 µM) it was 2.3%. In [6], the insulin secretion stimulation was 4.8% (inactive). Besides, the viability decrease in test [7] was 9.9% (inactive). Also, in [8], the tube area decrease is 35.6% (inactive). In addition, the GLP1 secretion stimulation in test [9] was 6.3% (inactive). The inhibition of viability in test [10] is 18.6% (inactive). The viability decrease (inhibition) was 39.4% (inactive) in [11] and 30.8% (inactive) in test [12]. The red/green cell ratio (normalised) in [14] was 0.63 (inactive). Besides, the normalised cell number in test [14] (setting [21]) was 0.27; in [14] (setting [22]) it was 0.17. The z-score is -0.351 (inactive) and 0.325 and -1.17 in [15] (setting [23]); -4.19 and 10.8 and 3.81 in test [15] (setting [24]). In addition, the remaining NAD in test [16] was 10 nM (inactive). For the same compound, in test [17], the luciferase signal is 16 AU (inactive). For the same compound, the log fold change Tl+ flux in test [18] was -0.0143 (inactive).

Consider `C[C@@H]1C[C@H]2[C@@H]3CCC4=CC(=O)C=C[C@]4(C)[C@@]3(F)[C@@H](O)C[C@]2(C)[C@@]1(O)C(=O)CO`, for which the parasite load remaining in test [19] was 76.8% (inactive) and 55.7% (inactive). For the same compound, the viability in test [19] is 86.4% and 108%. Besides, the fluorescence ratio is 1.05 (inactive) in [1] and 1 (inactive) in test [4]. The figures for the inhibition in test [2], in test [3] and in [13] were -3.18% (inactive), 0.29% (inactive) and 0.502% (inactive), respectively. For the same compound, the nuclear beta-catenin stimulation is -0.3% (inactive) in test [5] (at 10 µM) and -1.3% in test [5] (stimulation, at 2 µM). In addition, in test [6], the insulin secretion stimulation is 8.4% (inactive). Further, in test [7], the viability decrease was -0.1% (inactive). Further, the tube area decrease in test [8] is -12.9% (inactive). Also, the GLP1 secretion stimulation in test [9] is 4.4% (inactive). Further, the inhibition of viability in [10] was -7% (inactive). Further, the results for the viability decrease (inhibition) in test [11] and in test [12] were -0.8% (inactive) and 5.8% (inactive), respectively. Besides, the fold change is 0.906 (inactive) and 0.84 (inactive) and 0.875 (inactive) in [20] (setting [25]); 1.6 and 0.779 and 1.31 in [20] (setting [26]). In addition, the cell count is 7720 and 3310 and 7020 in [20] (setting [27]); 8520 and 3940 and 8020 in [20] (setting [28]). The z-score in test [15] (setting [23]) is 0.843 (inactive); in [15] (setting [24]) it was 0.569. Also, in [16], the remaining NAD was 10 nM (inactive). Further, in test [17], the luciferase signal was 100 AU (inactive). For the same compound, the log fold change Tl+ flux in [18] is 0.096 (inactive).

For `CC(=O)OCC(=O)[C@@]1(O)CC[C@H]2[C@@H]3CCC4=CC(=O)CC[C@]4(C)[C@H]3C(=O)C[C@@]21C`, the parasite load remaining in [19] was 71.9% (inactive). In addition, the viability in test [19] worked out at 95.8%. In addition, the fluorescence ratio in test [1] is 1.07 (inactive); in [4], 1.01 (inactive). In addition, the results for the inhibition in test [2], in test [3] and in test [13] were -0.45% (inactive), -0.48% (inactive) and -3.27% (inactive), respectively. Further, the nuclear beta-catenin stimulation in test [5] (at 10 µM) was 1.3% (inactive); in [5] (stimulation, at 2 µM) it was 0.9%. The insulin secretion stimulation in test [6] was 2.1% (inactive). Besides, the viability decrease in test [7] was 3.8% (inactive). Moreover, the tube area decrease in [8] was -2.1% (inactive). Also, in [9], the GLP1 secretion stimulation is 7% (inactive). The inhibition of viability in test [10] was -5.5% (inactive). The viability decrease (inhibition) in test [11] is -2.6% (inactive); in [12], -11.3% (inactive). The fold change in test [20] (setting [25]) is 0.993 (inactive) and 0.93 (inactive); in [20] (setting [26]), 1.87 and 1.55. For the same compound, the cell count in test [20] (setting [27]) was 10600 and 10400; in [20] (setting [28]), 10700 and 11200. Also, in [16], the remaining NAD is 10 nM (inactive). In addition, the luciferase signal in [17] was 28 AU (inactive). Further, the log fold change Tl+ flux in test [18] is -0.00173 (inactive).
